Measurements reported in PubChem BioAssay AID1851 (National Center for Advancing Translational Sciences (NCATS), 2009).
In all, about 16,000 compounds went through this assay and about 5,800 (36%) were called active. Another 23% or so got no clear call; they are omitted. Calls come from the whole dose curve; as a rule, active = well fitted curve in the direction sought with a large enough effect; inconclusive = small, poorly fitted or top-dose-only effect, or effect the other way; inactive = no such curve, though single readings can be large or run the other way. The list shows a part of the results.

Biological target: Cytochrome P450 2C19 (Homo sapiens) (UniProt P33261)
Sequence (P33261 whole entry, looked up): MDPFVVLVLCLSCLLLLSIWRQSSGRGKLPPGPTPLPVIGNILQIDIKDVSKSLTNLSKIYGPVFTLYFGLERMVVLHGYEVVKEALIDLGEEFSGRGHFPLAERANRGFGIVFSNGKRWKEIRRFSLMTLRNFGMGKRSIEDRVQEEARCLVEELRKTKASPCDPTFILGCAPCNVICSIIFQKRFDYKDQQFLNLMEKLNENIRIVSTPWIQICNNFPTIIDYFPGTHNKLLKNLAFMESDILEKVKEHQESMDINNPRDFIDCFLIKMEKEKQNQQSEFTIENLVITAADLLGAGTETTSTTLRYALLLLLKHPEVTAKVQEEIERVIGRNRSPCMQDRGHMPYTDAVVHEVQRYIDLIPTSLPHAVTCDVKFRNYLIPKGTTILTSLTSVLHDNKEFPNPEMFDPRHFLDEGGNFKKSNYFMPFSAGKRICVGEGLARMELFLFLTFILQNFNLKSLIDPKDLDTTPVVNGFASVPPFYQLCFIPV
Assay: Cytochrome panel assay with activity outcomes
Settings: recombinant CYP, pro-luciferin dealkylation, luminescence, p450-cyp2c19; series mostly up to 57.1 µM; activity, negative = inhibition: at the top concentration
Description: The P450 gene superfamily is involved in the metabolism and clearance of xenobiotics. This assay used various human CYP P450 isozymes to measure the dealkylation of various pro-luciferin substrates to luciferin. The luciferin is then measured by luminescence after the addition of a luciferase detection reagent. Pro-luciferin substrate concentration in the assay was equal to its KM for its CYP P450 isozyme. Inhibitors and some substrates limit the production of luciferin, and decrease measured luminescence.
NCGC Assay Protocol Summary:
1, Reagent, 2 uL, Isozyme and Pro-Luciferin
2, Library compounds, 23 nl, 40 uM to 0.24 nM dilution series
3, Controls, 23 nl, Isozyme specific inhibitor
4, Reagent, 2 uL, NADPH regeneration solution
5, Incubation time, 60 min, Isozyme specific temperature
6, Reagent, 4ul, Detection reagent
7, Incubation time, 20 min, Isozyme specific temperature
8, Detection, 1 sec, ViewLux luminescent read
The luciferase-based P450-GloTM Screening Systems were obtained from Promega (Madison, WI) for CYP 1A2 (V9770), CYP 2C9 (V9790), CYP2 C19 (V9880), CYP 2D6 (V9890), and CYP 3A4 Luciferin-PPXE (V9910) and were adapted for 1,536-well microplates and an automated protocol. The control compounds furafylline for 1A2 (F124), sulfaphenazole for CYP 2C9 (S0758), ketoconazole for CYP 2C19 (K1003), quinidine for 2D6 (Q3625), and ketoconazole for 3A4 (K1003) were purchased from Sigma Aldrich (St. Louis, MO). Recombinant P450 enzymes were obtained from baculovirus constructs expressed in insect cells (BD/Gentest).
Medium-binding white solid Kalypsys plates used. Mixtures kept on ice. 1A2: 10 nM 1A2, 100 uM Luc-ME, 100 mM KPO4; 2C9: 10 nM 2C9, 100 uM Luc-H, 25 mM KPO4; 2C19: 5 nM 2C19, 10 uM Luc-H EGE, 50 mM KPO4; 2D6: 5 nM 2D6, 30 uM Luc-ME EGE, 100 mM KPO4; 3A4: 10 nM, 25 uM Luc-PPXE. All amounts are reflected in their final concentration, working concentration is 2x.
NADPH regeneration solution: 1.3 mM NADP+, 3.3 mM glucose-6-phosphate, 3.3 mM MgCl2, 0.4 U/mL glucose-6-phosphate dehydrogenase for all isozymes, 200 mM KPO4 for 3A4. Mixture prepared at RT but kept on ice during automated run.
RT incubation in auxilliary plate hotel for 1A2, 2D6, and 3A4; 37C for 2C9 and 2C19.
Keywords: P450, CYP1A2, CYP2C19, CYP2C9, CYP2D6, CYP3A4, Luciferase, MLSMR, MLSCN, NIH Roadmap, qHTS, NCGC
% is set by controls: 0 for no effect and ±100 for the full control effect.

AC50, inactive:
Cc1nn(-c2ccccc2)c(Cl)c1C(=O)Nc1c(C)n(C)n(-c2ccccc2)c1=O
O=C(O)CC(O)C(=O)O (centres undefined)
CC1CCN(CCc2nc3cc(NC(=O)NC4CCCCC4)ccc3n2C)CC1
C=CC1=C(C)C2=Cc3c(C=C)c(C)c4[n]3[Sn+2][n]3c(c(C)c(CCC(=O)O)c3=CC3=NC(=C4)C(C)=C3CCC(=O)O)=CC1=N2

AC50, active:
Cc1sc(NC(=O)c2ccco2)c(C(c2cccnc2)N2CCCC2)c1C (centres undefined) 11.2 µM
COc1ccc(NC(=O)CSc2nc3ccccc3c(=O)n2CCC(=O)N2CCCCC2)cc1 0.794 µM
CCCC(C(=O)Nc1nccs1)c1ccccc1 (centres undefined) 3.16 µM
CCn1c(-c2ccc(N(C)C)cc2)nc2ccccc21 39.8 µM
O=c1oc(-c2ccco2)nc2c1cnn2-c1ccccc1 7.08 µM
C=CCn1c(SC(C)C(=O)NCc2ccc3c(c2)OCO3)nc2scc(-c3ccccc3)c2c1=O (centres undefined) 2 µM
COc1cc(C2C(C(=O)OCCC#N)=C(C)NC3=C2S(=O)(=O)c2ccccc23)cc(OC)c1OC (centres undefined) 20 µM
Cn1c(=O)n(C)c2cc(/C=N/NC(=O)c3ccc(Cl)cc3Cl)ccc21 3.98 µM
FC(F)(F)c1nc(-c2ccncc2)ncc1-c1nnnn1-c1ccccc1 0.0224 µM
COc1cccc2cc3c(=O)oc4ccccc4c3nc12 3.98 µM
CCOC(=O)C1=C(C)NC(=S)NC1c1cccc(O)c1 (centres undefined) 25.1 µM
Cc1ccc(C(=O)/C=C/c2c[nH]c3ccccc23)cc1 3.55 µM
S=C(NCCSCc1ccc(Cl)cc1Cl)Nc1ccccc1 1.12 µM
COc1ccccc1OCC(=O)N/N=C1/SCC(=O)N1Cc1ccccc1 14.1 µM
O=c1c2c(-c3cccs3)csc2[nH]c(=S)n1-c1ccccc1 10 µM
COC(=O)c1[nH]c2ccc(Br)cc2c1NC(=O)CN1CCCc2ccccc21 7.94 µM
COc1cccc(NC(=O)c2oc3ccccc3c2NC(=O)c2ccc3c(c2)OCO3)c1 3.55 µM
O=C(C1CCN(S(=O)(=O)N2CCOCC2)CC1)N1CCN(c2ccccc2)CC1 25.1 µM
CCOC(=O)C1CCCN(C(=O)/C=C/c2cccc([N+](=O)[O-])c2)C1 (centres undefined) 14.1 µM
CN(Cc1ccco1)c1nc(-c2cccc(C#N)c2)nc2ccccc12 15.8 µM
COc1cccc(C(=O)N2N=C(c3cccc(OC)c3)CC2(O)C(F)(F)F)c1 (centres undefined) 0.794 µM
C=CCc1cc(C=O)cc(OC)c1OCc1ccc(Cl)cc1 0.794 µM
CCN(CC)S(=O)(=O)c1cccc2c(N(C)C)cccc12 3.98 µM
CCc1ccc(N(C(=O)c2ccoc2C)C(C(=O)NC2CCCC2)c2ccc(OC)cc2)cc1 (centres undefined) 14.1 µM
CC(=O)/C(=C\c1ccccc1F)C(=O)c1ccccc1 2 µM
CCn1c2ccccc2c2cc(N=C3SC(CC(=O)Nc4ccccc4)C(=O)N3C)ccc21 (centres undefined) 2 µM
NS(=O)(=O)c1ccc(NCc2ccccc2OCc2ccccc2F)cc1 6.31 µM
N#Cc1ccc(C(c2nnnn2Cc2ccccc2)N2CCCC2)cc1 (centres undefined) 11.2 µM
O=C(CSc1nnc(COc2ccccc2)n1-c1ccccc1)c1ccccc1 3.98 µM
COC(=O)CN(c1ccc(OC)cc1)S(=O)(=O)c1c(C)noc1C 5.01 µM
CC(Sc1nc(-c2ccccc2)cc(C(F)(F)F)n1)C(=O)N1CCCCC1 (centres undefined) 10 µM
CCN(CC)c1ccc2c(c1)OC(N)=C(C#N)C2c1cccnc1 (centres undefined) 0.891 µM
Cc1ccc(CN2C(=O)CCC2C(=O)NCc2cccnc2)cc1 (centres undefined) 22.4 µM
Cc1ccc(SCc2[nH]nc3c2C(C(C)C)C(C#N)=C(N)O3)cc1 (centres undefined) 3.16 µM
CCCC(=O)NCCc1c2n(c3ccc(OC)cc13)Cc1ccccc1-2 0.398 µM
CCOC(=O)Cc1csc(NC(=O)c2c(-c3c(Cl)cccc3Cl)noc2C)n1 3.55 µM
O=C(NCc1ccccc1)C(c1cccs1)N(Cc1cccs1)C(=O)c1cnccn1 (centres undefined) 3.55 µM
c1ccc(SCc2nc3ccccc3[nH]2)cc1 1.41 µM
c1ccc(-c2nc3ccccn3c2NCc2ccc3c(c2)OCO3)cc1 0.316 µM
CCOc1cccc2cc(C(N)=O)c(=NCc3ccccc3)oc12 10 µM
O=C1c2ccccc2C(=O)N1CCSC(=S)N1CCOCC1 1.58 µM
COc1ccccc1CNc1ncncc1-c1cccnc1 10 µM
CC(=O)N[C@@H](c1ccccc1)[C@]1(C)C[C@H]1[C@@H](C)C(=O)Nc1ccc2ccccc2c1 0.398 µM
COc1ccccc1-c1nnc(SCc2nc3ccccc3s2)n1C 2.24 µM
Cc1cccc(CNc2ccnc(-c3ccoc3)n2)c1 10 µM
CCC/C=C(\CCC)C(NC(=O)c1ccc(C(F)(F)F)cc1)c1ccccc1 (centres undefined) 10 µM
CN1CCc2ccccc2[C@@H]1Cc1ccccc1NC(=O)c1sc2ccccc2c1Cl 2.51 µM
COc1ccccc1-c1cc(-n2ccnc2)ncn1 2 µM
c1csc(CNc2ncncc2-c2ccoc2)c1 15.8 µM
COc1cccc(N(C(=O)Cn2nnc(-c3ccc(C)cc3)n2)C(C(=O)NC(C)(C)C)c2c[nH]c3ccccc23)c1 (centres undefined) 10 µM
O=C(c1ccc2c(c1)N(Cc1ccc(F)cc1)C(=O)CS2)N1CCOCC1 7.08 µM

activity, negative = inhibition, inactive:
Cc1cccc(CN2CCN(CC(=O)O)C2=O)c1 -2.07%
COCCn1c(=O)c(-c2cn(C)c3ccccc23)nc2cnc(OCc3ccccc3)nc21 -1.54%
Cc1nc2cnc(N(C)C)nc2n(C)c1=O -10.6%
Cc1nn(-c2ccccc2)c(N2CCCCC2)c1/C=N/O -13.2%
O=C(O)/C=C\C(=O)Nc1ccc2c(c1)C(=O)c1cc(F)ccc1-2 28.8% [at 11.4 µM]
CN1CCN(CCCN2c3ccccc3Sc3ccc(S(=O)(=O)N(C)C)cc32)CC1 2.33% [at 25.6 µM]
O=c1nc2ccccc2c2n1C[C@H](CN1CCN(c3ccccc3)CC1)N2 -14.1%
CN(C)CCCc1c2ccccc2nc2ccc(Cl)cc12 7.79% [at 11.4 µM]
O=c1[nH]c(SCc2c(Cl)c(Cl)c(Cl)c(Cl)c2Cl)nc(=S)[nH]1 -28.6% [at 11.4 µM]
NC(=O)C[C@H](NC(=O)Cc1ccc(O)cc1O)C(=O)O 31.1%
O=C(O)CC/C=C\C[C@@H]1CO[C@H](c2ccccc2Cl)O[C@@H]1c1ccccc1O -44.4%
COC(=O)N1CCC2(CC1)CCN(c1cccc(-c3ccccc3)c1)CC2 -33%
COc1cc(/C=C\C(=O)N2CCC=CC2=O)cc(OC)c1OC -7.75% [at 25.6 µM]
O=C(Nc1ccc(Nc2ccc3c(c2)C(=O)c2ccccc2C3=O)c2c1C(=O)c1ccccc1C2=O)c1ccccc1 -23.9% [at 11.4 µM]
COc1ccccc1CN1CCC2(CC1)CCN(S(C)(=O)=O)CC2 -15.7%
CCOC(=O)c1c(NC(=O)/C=C/c2ccc3c(c2)OCO3)sc(C)c1C -10.8%
N[C@@H](Cn1cc(F)c(=O)[nH]c1=O)C(=O)O -26.3%
C/C(CCN1CCc2nc(-c3ccccc3)c(-c3ccccc3)cc2C1)=N\O[C@@H](C)CN1CCCCc2nc(C)c(C)cc21 -15.5% [at 11.4 µM]
CS(=O)(=O)Nc1ccc(Nc2c3ccccc3nc3ccccc23)cc1 -0.835% [at 11.4 µM]
O=C(CN1C(=O)c2ccccc2S1(=O)=O)Nc1ccccc1 -22%
CC(C)NCC[C@@H](O)c1cc2ccccc2o1 31.3% [at 11.4 µM]
COc1ccc(OC)c(NC(=O)C(CC(=O)O)NCc2ccco2)c1 (centres undefined) -7.23%
O=C(O)c1c(-c2c3ccc(=O)cc-3oc3cc(O)ccc23)cc2ccccc2c1-c1ccccc1 25.6% [at 11.4 µM]
CCN1C(=O)[C@H]2[C@H]3[C@H](O)[C@H](O)C/C(=N/OCC(C)C)[C@@H]3CC[C@@H]2C1=O -7.39% [at 11.4 µM]
COc1cc(N)c(Cl)cc1C(=O)OCCCN1CCCCC1 -22.8%
O=c1c(-c2ccccc2)nc2cnc(N3CCOCC3)nc2n1CCc1ccccc1 -30.7%
CCN1CCC[C@@H]1CNC(=O)c1cc(S(N)(=O)=O)ccc1OC -20.4%
CN(C)c1nc(N)c(C(=O)N=C(N)N)nc1Cl -3.58%
Cc1cccc2c1Oc1ccccc1[C@@H]2NC(=O)c1ccc([N+](=O)[O-])cc1 -12.7% [at 11.4 µM]
CC(C)(C)NC(=O)NC(=O)CSc1nnc2ccccn12 12.4%
CCOC(=O)N1CCN(C(=O)C(C)SCc2ccccc2)CC1 (centres undefined) -27.1%
NC(=O)c1ccc[n+](CC(=O)OCCC23CC4CC(CC(C4)C2)C3)c1 -28.6%
COc1ccc(Oc2ncc3ncc(=O)n(C[C@H]4CCCO4)c3n2)cc1 -37%
c1nc(NCCN2CCOCC2)c2cc(-c3ccoc3)ccc2n1 6.18%
O=C(O)c1nnsc1-c1ccc(-c2snnc2C(=O)O)cc1 -40.8% [at 11.4 µM]
c1ccc2sc(SCN(C3CCCCC3)C3CCCCC3)nc2c1 -38.6% [at 11.4 µM]
CC1CCN(CC[C@H]2CCCN2S(=O)(=O)c2cccc(O)c2)CC1 -20.6%
COc1ncc2nc(-c3cccs3)c(=O)n(CCC#N)c2n1 -1.19%
[Cu].[O-]/N=C1/C(=[OH+])Nc2ccccc21.[O-]Nc1c(O)[nH]c2ccccc12 2.58% [at 11.4 µM]
COc1cccc(CSCC(=O)O)c1 -7.72% [at 11.4 µM]
O=[N+]([O-])c1ccc2c(c1)Cc1cc(N=Cc3ccc4c(c3)OCO4)ccc1-2 -19.5% [at 11.4 µM]
CC(C)N(Cc1ccccc1)S(=O)(=O)c1n[nH]c(C(C)(C)C)n1 -40.1% [at 11.4 µM]
Nc1nc2c(C(=O)NCc3cccs3)nnn2c2cccc(Cl)c12 12.5% [at 11.4 µM]
CCN(CC)N=Nc1[nH]nc2nc(C)cc(C)c12 -25.4%
